Drawing on PubChem BioAssay AID743482 (Broad Institute, 2014), this text covers outcome for 26 compounds.

The assay can be described thus: HepG2 viability loss by ATP level – cell-based, CellTiter-Glo luminescence, dry powder, cytotoxicity control, dose response (AID 743482). The note with it: 72 h; series mostly up to 26 µM. Background: Cellular ATP, detected with luciferase, serves as a proxy for viable cell number.

The structures appear in SMILES notation. Activity calls are given as the source filed them.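 How the source made its calls: active means falling viability signal whose fitted half-maximal concentration is at most twice the highest tested dose; inconclusive means flat fit with a moderate drop, or a poor curve fit; inactive means the rest.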

As for `C[C@H](CO)N1C[C@H](C)[C@@H](CN(C)C(=O)Nc2cccc3ccccc23)OCCCC[C@H](C)Oc2ccc(NC(=O)C3CCCCC3)cc2C1=O`, the compound was classed as inactive. `C[C@H]1CCCCO[C@@H](CN(C)S(=O)(=O)c2ccc(Cl)cc2)[C@@H](C)CN([C@@H](C)CO)C(=O)c2cc(NC(=O)NC3CCCCC3)ccc2O1`: the compound was classed as inactive. Turning to `C[C@H](CO)N1C[C@H](C)[C@H](CN(C)C(=O)Nc2ccccc2)OCCCC[C@H](C)Oc2ccc(NC(=O)NC3CCCCC3)cc2C1=O`, the outcome was inactive. Under `C[C@H](CO)N1C[C@H](C)[C@H](CN(C)C(=O)Nc2ccc(F)cc2)OCCCC[C@H](C)Oc2ccc(NC(=O)C3CCCCC3)cc2C1=O` stands “inactive”. As to `C[C@H](CO)N1C[C@H](C)[C@H](CN(C)C(=O)Nc2ccccc2)OCCCC[C@H](C)Oc2ccc(NC(=O)CCC(F)(F)F)cc2C1=O`, the outcome was inactive. As to `COc1ccc(S(=O)(=O)N(C)C[C@@H]2OCCCC[C@H](C)Oc3ccc(NS(=O)(=O)c4ccc(Cl)cc4)cc3C(=O)N([C@@H](C)CO)C[C@@H]2C)cc1`, the result was inactive.

As to `C[C@H](CO)N1C[C@H](C)[C@H](CN(C)C(=O)Nc2ccccc2)OCCCC[C@H](C)Oc2ccc(NC(=O)Nc3ccc4c(c3)OCO4)cc2C1=O`, the outcome was inactive. For the compound `C[C@H](CO)N1C[C@H](C)[C@H](CN(C)C(=O)Nc2ccccc2F)OCCCC[C@H](C)Oc2ccc(NC(=O)C3CCCCC3)cc2C1=O`, the call was inactive.

In the case of `C[C@H](CO)N1C[C@H](C)[C@H](CN(C)C(=O)Nc2ccc(F)cc2)OCCCC[C@H](C)Oc2ccc(NC(=O)C3CC3)cc2C1=O`, the outcome was inactive. With `COc1ccc(NC(=O)N(C)C[C@@H]2OCCCC[C@H](C)Oc3ccc(NC(=O)C4CCCCC4)cc3C(=O)N([C@H](C)CO)C[C@@H]2C)cc1`, the call was inactive.

For `C[C@H]1CCCCO[C@H](CN(C)C(=O)Nc2cccc3ccccc23)[C@@H](C)CN([C@@H](C)CO)C(=O)c2cc(NC(=O)C3CCCCC3)ccc2O1`, the outcome was inactive. Regarding `C[C@H](CO)N1C[C@H](C)[C@H](CN(C)C(=O)Nc2ccc(C(F)(F)F)cc2)OCCCC[C@H](C)Oc2ccc(NC(=O)NC3CCCCC3)cc2C1=O`, the call was inactive.

With `C[C@H](CO)N1C[C@H](C)[C@H](CN(C)C(=O)Nc2cccc3ccccc23)OCCCC[C@H](C)Oc2ccc(NC(=O)C3CCCCC3)cc2C1=O`, the outcome was inactive. For `C[C@H](CO)N1C[C@H](C)[C@H](CN(C)C(=O)Nc2ccc(F)cc2)OCCCC[C@H](C)Oc2ccc(NC(=O)Nc3ccccc3)cc2C1=O`, the result was inactive. As for `C[C@H](CO)N1C[C@H](C)[C@H](CN(C)C(=O)Nc2ccc3c(c2)OCO3)OCCCC[C@H](C)Oc2ccc(NC(=O)NC3CCCCC3)cc2C1=O`, the call was inactive.

`C[C@H](CO)N1C[C@H](C)[C@H](CN(C)C(=O)Nc2ccccc2)OCCCC[C@H](C)Oc2ccc(NC(=O)Nc3ccccc3)cc2C1=O`: the compound was called inactive. Regarding `C[C@@H]1CCCCO[C@@H](CN(C)C(=O)Nc2cccc3ccccc23)[C@@H](C)CN([C@@H](C)CO)C(=O)c2cc(NC(=O)C3CCCCC3)ccc2O1`, the outcome was inactive. With `CC(=O)Nc1ccc2c(c1)C(=O)N([C@H](C)CO)C[C@H](C)[C@H](CN(C)C(=O)Nc1ccc(F)cc1)OCCCC[C@H](C)O2`, the compound was called inactive. Take `C[C@H]1CCCCO[C@@H](CN(C)C(=O)Nc2ccc3c(c2)OCO3)[C@@H](C)CN([C@@H](C)CO)C(=O)c2cc(NC(=O)NC3CCCCC3)ccc2O1`: the result was inactive. Turning to `C[C@H](CO)N1C[C@H](C)[C@H](CN(C)C(=O)Nc2ccc3c(c2)OCO3)OCCCC[C@H](C)Oc2ccc(NC(=O)C3CCCCC3)cc2C1=O`, the call was inactive. With `C[C@@H]1CCCCO[C@@H](CN(C)C(=O)Nc2cccc3ccccc23)[C@@H](C)CN([C@H](C)CO)C(=O)c2cc(NC(=O)C3CCCCC3)ccc2O1`, the call was inactive.

For the compound `C[C@H](CO)N1C[C@H](C)[C@H](CN(C)C(=O)Nc2ccc(F)cc2)OCCCC[C@H](C)Oc2ccc(NC(=O)C3CCCCCC3)cc2C1=O`, the outcome was inactive. `C[C@H](CO)N1C[C@H](C)[C@H](CN(C)C(=O)Nc2cccc(F)c2)OCCCC[C@H](C)Oc2ccc(NC(=O)C3CCCCC3)cc2C1=O`: the compound was called inactive. Under `C[C@H](CO)N1C[C@H](C)[C@H](CN(C)C(=O)Nc2cccc3ccccc23)OCCCC[C@H](C)Oc2ccc(NC(=O)NC3CCCCC3)cc2C1=O` stands “inactive”; under `C[C@H]1CCCCO[C@@H](CN(C)C(=O)Nc2ccc(C(F)(F)F)cc2)[C@@H](C)CN([C@@H](C)CO)C(=O)c2cc(NC(=O)CCC(F)(F)F)ccc2O1`, “inactive”. Regarding `C[C@H](CO)N1C[C@H](C)[C@H](CN(C)C(=O)Nc2ccc(F)cc2)OCCCC[C@H](C)Oc2ccc(NC(=O)Nc3ccc(F)cc3)cc2C1=O`, the result was inactive.
